Results: the supplement of paper PMC11628255, “Interference of metal ions on the bioluminescent signal of firefly, Renilla, and NanoLuc luciferases in high-throughput screening assays” (Frontiers in Chemistry, 2024)
± gives the standard deviation of the averaged measurements.

Tested on: firefly luciferase (FLuc)
Assay: residual bioluminescent signal relative to negative control without GSH; higher = less interference (more residual luciferase signal)
Settings: screening conditions buffer
Procedure: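 Selected metal salts at 3-4 concentrations tested on purified FLuc, NLuc or RLuc in screening buffer with 0, 0.2 or 2 mM glutathione added; 10 min enzyme pre-incubation at RT, luminescence 10 min after substrate. Signal normalised to negative control without GSH (% N_VALUE); triplicate wells.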

[1] = metal salt concentration 1 mM, glutathione 0 mM
[2] = metal salt concentration 1 mM, glutathione 0.2 mM
[3] = metal salt concentration 1 mM, glutathione 2 mM

Structure (SMILES): [Cl][Fe]([Cl])[Cl] [iron(III) chloride]
- residual bioluminescent signal (metal salt concentration 0.0001 mM, glutathione 0 mM): 89.7 ± 5%
- residual bioluminescent signal (metal salt concentration 0.0001 mM, glutathione 0.2 mM): 66.3 ± 5.5%
- residual bioluminescent signal (metal salt concentration 0.0001 mM, glutathione 2 mM): 0.338 ± 0.22%
- residual bioluminescent signal (metal salt concentration 0.0047 mM, glutathione 0 mM): 51.2 ± 3.8%
- residual bioluminescent signal (metal salt concentration 0.0047 mM, glutathione 0.2 mM): 36.4 ± 2.5%
- residual bioluminescent signal (metal salt concentration 0.0047 mM, glutathione 2 mM): 0.483 ± 0.17%
- residual bioluminescent signal (metal salt concentration 0.02 mM, glutathione 0 mM): 1.11 ± 0.084%
- residual bioluminescent signal (metal salt concentration 0.02 mM, glutathione 0.2 mM): 0.87 ± 0.14%
- residual bioluminescent signal (metal salt concentration 0.02 mM, glutathione 2 mM): 0.725 ± 0.43%
- residual bioluminescent signal [1]: 1.06 ± 0.36%
- residual bioluminescent signal [2]: 0.628 ± 0.47%
- residual bioluminescent signal [3]: 0.29 ± 0.14%

Structure (SMILES): [Cl][Fe][Cl] [iron(II) chloride]
- residual bioluminescent signal (metal salt concentration 0.2 mM, glutathione 0 mM): 98.6 ± 7.2%
- residual bioluminescent signal (metal salt concentration 0.2 mM, glutathione 0.2 mM): 85.2 ± 7.9%
- residual bioluminescent signal (metal salt concentration 0.2 mM, glutathione 2 mM): 0.483 ± 0.3%
- residual bioluminescent signal (metal salt concentration 0.26 mM, glutathione 0 mM): 2.17 ± 0.52%
- residual bioluminescent signal (metal salt concentration 0.26 mM, glutathione 0.2 mM): 0.87 ± 0.25%
- residual bioluminescent signal (metal salt concentration 0.26 mM, glutathione 2 mM): 0.387 ± 0.3%
- residual bioluminescent signal [1]: 0.58 ± 0.29%
- residual bioluminescent signal [2]: 0.556 ± 0.31%
- residual bioluminescent signal [3]: 0.531 ± 0.22%
